F508del corr: correctors of CFTR F508del function in bronchial epithelial cells. AID 720511. actives 0.36% (n = 350,000). CFBE cells, YFP halide quenching; stimulated with forskolin plus potentiator P3; % fluorescence drop versus neutral controls. activity (quench increase), % at 7.58 µM;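 active means mean added fluorescence quench of at least 8% versus neutral control, with both replicates also reaching 8%; inconclusive means only one of the mean or replicate conditions met; inactive means mean below 8% and not both replicates reaching 8%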;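 further: cells transiently co-express mutant CFTR-F508del with the halide-sensitive YFP; corrector assay measuring rescue of mutant channel to the surface after 24 h compound exposure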
EWS-Fli block: EWS/Fli transcriptional activity inhibition | A673 NR0B1-luciferase reporter, viability-normalised | inhibition, % at 12.6 µM | actives 0.67% (n = 350,000) | AID 651661;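 active means mean inhibition of at least 50% after viability correction, with every replicate also passing that limit; inconclusive means mean reaches 50% but only one of two replicates passes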;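 further: firefly luciferase signal divided by Alamar Blue viability fluorescence both relative to DMSO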
INS-1E GSIS act: primary screen for activators of insulin secretion dependent on glucose, INS-1E cells, GLuc reporter luminescence; INS-1E GLuc reporter insulin secretion, 2-3 h; activation, % at 16.6 µM; actives 0.61% (n = 370,000);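 active means lowest replicate activation of at least 40%, so every replicate reaches that level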;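 further: 0% = median of neutral control wells and 100% = median of IBMX positive control wells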
RAD54 inh: inhibitors of human RAD54 branch migration | Q92698 | RAD54 Holliday junction branch migration, FAM/BHQ fluorescence | inhibition, % at 10.4 µM | actives 0.14% (n = 360,000);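 active means mean normalized replicate activity at least 40 and at least half of replicates scoring 40 or more; inconclusive means only one of the two criteria met; inactive means mean below 40 and under half of replicates reaching 40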;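 further: 0% = median of neutral control wells and 100% = median of positive control wells; inhibitors cause a drop in the FAM fluorescence signal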
LGR2 inh: Drosophila LGR2 receptor signaling inhibition; HEK293 LGR2, CRE-luciferase, bursicon-stimulated, 4 h; inhibition, % at 9.99 µM; actives 0.35% (n = 380,000);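 active means drop in luminescence signal, shown as inhibition above about 50% in the replicate tests, limit read from the data, passing the limit was not always enough; inconclusive means probably only some replicates passing the limit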;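 further: agonist challenge used bursicon conditioned medium at about half maximal strength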
RAD52 anneal inh: RAD52 (human) annealing inhibition; recombinant RAD52 DNA annealing, FRET fluorescence; inhibition, % at 18.7 µM; actives 0.46% (n = 360,000); AID 651710;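 active means every replicate showing at least 50% inhibition; inconclusive means mean inhibition at least 50% but not in every replicate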
Target sequence (P43351 whole entry, looked up): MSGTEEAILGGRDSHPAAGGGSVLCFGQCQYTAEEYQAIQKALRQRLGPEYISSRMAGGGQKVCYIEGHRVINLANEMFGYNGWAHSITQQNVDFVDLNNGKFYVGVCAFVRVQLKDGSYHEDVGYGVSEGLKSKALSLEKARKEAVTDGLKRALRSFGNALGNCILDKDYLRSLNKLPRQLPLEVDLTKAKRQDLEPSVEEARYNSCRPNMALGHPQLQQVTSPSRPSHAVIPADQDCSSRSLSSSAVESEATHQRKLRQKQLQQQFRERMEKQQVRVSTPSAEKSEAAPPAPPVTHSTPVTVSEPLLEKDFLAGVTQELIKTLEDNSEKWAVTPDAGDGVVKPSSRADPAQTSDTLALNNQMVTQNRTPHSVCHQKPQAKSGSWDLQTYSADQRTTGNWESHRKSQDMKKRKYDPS
Numbers without * were called inactive. A selection: hits, their analogues and other compounds. The true share with any hit is near 1.8%.

How did COc1ccc(C2=NN(c3ccc(C(=O)O)cc3)C(c3ccc(OC)c(OC)c3)C2)cc1 (centres undefined) do in these assays?
F508del corr: -2; EWS-Fli block: 0; INS-1E GSIS act: 53*; RAD54 inh: 2; LGR2 inh: -26; RAD52 anneal inh: -21

What do the screens show for `C[C@@H]1CCCCO[C@@H](CN(C)S(=O)(=O)c2cn(C)cn2)[C@H](C)CN([C@H](C)CO)C(=O)c2cc(NC(=O)Nc3ccc4c(c3)OCO4)ccc2O1`?
F508del corr: 0; EWS-Fli block: -62; INS-1E GSIS act: -13; RAD54 inh: 0; LGR2 inh: 19; RAD52 anneal inh: 9

How did CC(C)C[C@H](NC(=O)c1[nH]cnc1C(=O)N[C@@H](C)c1ccccc1)C(=O)OC(C)(C)C do in these assays?
F508del corr: -1; EWS-Fli block: 5; INS-1E GSIS act: 88*; RAD54 inh: -10; LGR2 inh: -8; RAD52 anneal inh: -11

What do the screens show for `C[C@H]1CCCCO[C@H](CN(C)Cc2ccc3c(c2)OCO3)[C@@H](C)CN([C@@H](C)CO)C(=O)c2cc(NS(=O)(=O)c3ccc(Cl)cc3)ccc2O1`?
F508del corr: 5; EWS-Fli block: 18; INS-1E GSIS act: -30; RAD54 inh: -6; LGR2 inh: -15; RAD52 anneal inh: 55*

What do the screens show for `O=C(NCCOc1ccccc1)c1cc([N+](=O)[O-])ccc1N1CCOCC1`?
F508del corr: 12*; EWS-Fli block: 58*; INS-1E GSIS act: 3; RAD54 inh: 12; LGR2 inh: -9; RAD52 anneal inh: -18

What do the screens show for `O=C(Nc1ccc(C(F)(F)F)cc1)N1[C@@H]2CNC[C@H]1C2c1ccc(-c2cccnc2)cc1` (some centres undefined)?
F508del corr: 1; EWS-Fli block: -1; INS-1E GSIS act: -8; LGR2 inh: -6; RAD52 anneal inh: 19

How did CCc1ccc(Nc2cc(C)nc3ncnn23)cc1 do in these assays?
F508del corr: 2; EWS-Fli block: -17; INS-1E GSIS act: 34; RAD54 inh: -2; LGR2 inh: 14; RAD52 anneal inh: -3

How did C[C@H](CO)N1C[C@H](C)[C@@H](CN(C)Cc2ccccc2)Oc2ccc(NC(=O)Nc3ccc(C(F)(F)F)cc3)cc2CC1=O do in these assays?
F508del corr: 0; EWS-Fli block: 23; INS-1E GSIS act: -1; RAD54 inh: -4; LGR2 inh: 9; RAD52 anneal inh: 54*

How did C/C(=N\Nc1ccc2nncn2n1)c1ccccn1 do in these assays?
F508del corr: inconclusive; EWS-Fli block: 35; INS-1E GSIS act: 13; RAD54 inh: 0; LGR2 inh: -1; RAD52 anneal inh: -48

Results for Cc1ccc(C(=O)NCC(=O)Nc2ccc3c(c2)CCC3)cc1 ?
F508del corr: 1; EWS-Fli block: -43; INS-1E GSIS act: 9; RAD54 inh: 10; LGR2 inh: -65; RAD52 anneal inh: -5

What do the screens show for `CN1CCN(c2ccc(NC(=O)N3CCc4ccccc43)cc2)CC1`?
F508del corr: 0; EWS-Fli block: 62*; INS-1E GSIS act: 8; RAD54 inh: 0; LGR2 inh: 60*; RAD52 anneal inh: 3

How did CCOC(=O)c1cn2nc(N3CCCCC3)ccc2n1 do in these assays?
F508del corr: 0; EWS-Fli block: -116; INS-1E GSIS act: 13; LGR2 inh: 88*; RAD52 anneal inh: 0

How did CNC(=O)C[C@H]1CC[C@@H]2[C@@H](COc3ccc(NC(=O)C4CC4)cc3C(=O)N2C)O1 do in these assays?
F508del corr: 1; EWS-Fli block: -4; INS-1E GSIS act: 6; RAD54 inh: 1; LGR2 inh: 1

How did CC(=O)Cc1nsc(NC(=O)c2ccc(Br)o2)n1 do in these assays?
F508del corr: -7; EWS-Fli block: 1; INS-1E GSIS act: 4; RAD54 inh: -6; LGR2 inh: 1; RAD52 anneal inh: -11

What do the screens show for `CC=Cc1ccc2n(c1=O)C[C@@H]1[C@@H](CO)[C@H](C(=O)NCc3ccccn3)[C@H]2N1CC1CC1` (mixture of isomers)?
F508del corr: -2; EWS-Fli block: 7; INS-1E GSIS act: 11; RAD54 inh: -12; LGR2 inh: -1; RAD52 anneal inh: -13

What do the screens show for `CC1CCN(S(=O)(=O)c2ccc(C(=O)OCc3ccc4c(c3)OCO4)cc2)CC1`?
INS-1E GSIS act: 142*; RAD54 inh: 1

How did COc1ccc(N2c3ccccc3CN(Cc3ccccc3)[C@@H](C)[C@H]2Cc2cccnc2)cc1 do in these assays?
F508del corr: -4; EWS-Fli block: 6; INS-1E GSIS act: -9; RAD54 inh: 11; LGR2 inh: 39; RAD52 anneal inh: 0

How did Cc1cccc(Nc2nc(N3CCN(C)CC3)nc(N)c2[N+](=O)[O-])c1 do in these assays?
F508del corr: -1; EWS-Fli block: -10; RAD52 anneal inh: 0

How did C[C@H]1CN([C@@H](C)CO)C(=O)Cc2cc(NC(=O)Nc3ccc(C(F)(F)F)cc3)ccc2O[C@H]1CN(C)S(=O)(=O)c1cn(C)cn1 do in these assays?
F508del corr: 2; EWS-Fli block: 54*; INS-1E GSIS act: -15; RAD54 inh: -3; LGR2 inh: 1; RAD52 anneal inh: 4

What do the screens show for `O=C(Nc1ccc2oc(-c3ccncc3)nc2c1)c1ccc([N+](=O)[O-])o1`?
F508del corr: -7; EWS-Fli block: 62*; INS-1E GSIS act: 4; RAD54 inh: 16; LGR2 inh: -5; RAD52 anneal inh: -13

What do the screens show for `Cc1ccc(Cn2ccsc2=NC(=O)CCl)cc1`?
F508del corr: -3; EWS-Fli block: 14; INS-1E GSIS act: 63*; LGR2 inh: 14; RAD52 anneal inh: -11

What do the screens show for `NC1=C(Br)C(=O)c2ncccc2C1=O`?
F508del corr: -5; EWS-Fli block: 20; INS-1E GSIS act: -10; LGR2 inh: 101*; RAD52 anneal inh: 6

What do the screens show for `Cc1ccc2c(=O)cc(C(=O)NC3CCS(=O)(=O)C3)oc2c1C` (centres undefined)?
F508del corr: -2; EWS-Fli block: 2; INS-1E GSIS act: 42*; RAD54 inh: 9; LGR2 inh: -12; RAD52 anneal inh: 0

Results for CCCCCn1c(SCC(=O)OC)nc2c1c(=O)[nH]c(=O)n2C ?
F508del corr: -2; EWS-Fli block: 0; INS-1E GSIS act: 68*; RAD54 inh: 3; LGR2 inh: -1; RAD52 anneal inh: -4

What do the screens show for `O=C(O)C[C@@H]1C=C[C@H](NC(=O)Nc2ccccc2)[C@@H](CO)O1`?
F508del corr: -1; EWS-Fli block: -1; INS-1E GSIS act: 11; RAD54 inh: 5; LGR2 inh: 0; RAD52 anneal inh: -4

How did COc1ccccc1C#Cc1ccc2c(c1)O[C@@H](CN(C)Cc1cccnc1)[C@H](C)CN([C@H](C)CO)S2(=O)=O do in these assays?
F508del corr: 8.2*; EWS-Fli block: 20; RAD54 inh: 3; RAD52 anneal inh: -3

Results for Cc1cc(O)c(-c2cc(O)c(C)cc2O)cc1O ?
F508del corr: -3; EWS-Fli block: 70*; INS-1E GSIS act: 24; RAD54 inh: 7; LGR2 inh: 19; RAD52 anneal inh: -3

What do the screens show for `CCCC(O)(CCC)C(=O)NN(C(=O)CCl)c1ccccc1`?
F508del corr: 1; EWS-Fli block: -2; INS-1E GSIS act: 4; LGR2 inh: -6; RAD52 anneal inh: -6

How did COC(=O)c1ccc(Nc2cc(C)nc3ccc(C)cc23)cc1 do in these assays?
F508del corr: inconclusive; EWS-Fli block: 19; LGR2 inh: 74*; RAD52 anneal inh: -2

What do the screens show for `O=C(O)/C=C/C(=O)Nc1ccc(Oc2ccccc2)cc1`?
F508del corr: -3; EWS-Fli block: 5; INS-1E GSIS act: 3; RAD54 inh: -2; LGR2 inh: -4; RAD52 anneal inh: -15

Results for CCCCCc1ccc(-c2ccc(/C=C/C(=O)O)cc2)nc1 ?
INS-1E GSIS act: -11; RAD54 inh: -9; LGR2 inh: -2

Bioassay records from PubChem.
